# In PubChem BioAssay (Tox21):
# Several values for one entry are separate records, joined by “and”; a condition that tells them apart may be missing. Equal values may be shown once. Records with an inconclusive call do not appear. Where a call stands in place of a potency, no number is given. Some compounds were tested as several samples or in several runs, with calls that do not always agree. Activity calls are given as the source filed them. Unless noted, the call rests on the fitted dose curve; in most records, active means well fitted curve in the direction sought with a large enough effect in the repeat runs; inconclusive means weak or mixed curves; inactive means no such curve, though single readings can be large; an effect the other way counts as inactive or inconclusive.
# Experiments:
# [1] = qHTS assay to identify small molecule antagonists of the glucocorticoid receptor (GR) signaling pathway - cell viability counter screen (AID 720693); further: nearly all actives have a fitted effect of over 55% in size
# [2] = qHTS assay for identifying genotoxic compounds that show differential cytotoxicity against isogenic chicken DT40 cell lines with known DNA damage response pathways - wild type cell line (AID 743012); further: nearly all actives have a fitted effect of over 60% in size; further: potency means the concentration at half of the fitted maximal effect
# Summary of the method: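 Wild-type DT40 cells (300/well) exposed to compounds for 40 hours at 37 C/5% CO2. Viability read by CellTiter-Glo luminescence after 30 min at room temperature.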
# [3] = qHTS assay for identifying genotoxic compounds that show differential cytotoxicity against isogenic chicken DT40 cell lines with known DNA damage response pathways - Rev3 mutant cell line (AID 743014); further: nearly all actives have a fitted effect of over 55% in size; further: potency means the concentration at half of the fitted maximal effect
# [4] = qHTS assay for identifying genotoxic compounds that show differential cytotoxicity against isogenic chicken DT40 cell lines with known DNA damage response pathways - Rad54/Ku70 mutant cell line (AID 743015); further: nearly all actives have a fitted effect of over 60% in size; further: potency means the concentration at half of the fitted maximal effect
# [5] = qHTS assay to identify small molecule antagonists of the androgen receptor (AR) signaling pathway - cell viability counter screen (AID 743033; further: nearly all actives have a fitted effect of over 45% in size)
# [6] = qHTS assay to identify small molecule antagonists of the androgen receptor (AR) signaling pathway using the MDA cell line - cell viability counter screen (AID 743041; further: nearly all actives have a fitted effect of over 45% in size)
# Summary of the method: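 Viability counter screen run alongside the AR antagonist reporter: cells seeded 5 h before compound, R1881 added, 16 h incubation at 37C without CO2, fluorescent CellTiter-Fluor signal quantified.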
# [7] = biological target: Androgen receptor (Homo sapiens) (UniProt P10275); test: qHTS assay to identify small molecule antagonists of the androgen receptor (AR) signaling pathway (AID 743035; active means well fitted inhibition curve with a large enough effect in the signal ratio in the repeat runs, not every such curve was filed as active; the % refers to the signal ratio; further: potency means the concentration at half of the fitted maximal effect)
# Summary of the method: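 HEK293 cells stably carrying UAS-beta-lactamase reporter, 2,000/well, given compounds plus R1881 agonist and incubated 16 h at 37C. LiveBLAzer B/G FRET substrate then added for 2 h at room temperature before fluorescence reading.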
# [8] = biological target: Androgen receptor (Homo sapiens) (UniProt P10275); test: qHTS assay to identify small molecule agonists of the androgen receptor (AR) signaling pathway using the MDA cell line (AID 743040; further: nearly all actives have a fitted effect of over 20% in size; further: potency means the concentration at half of the fitted maximal effect)
# Summary of the method: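 Luminescence from ONE-Glo, read after 30 min at room temperature, reflects MMTV-driven luciferase in MDA-kb2 cells (AR- and GR-responsive). Treatment lasted 16 h at 37C, 0% CO2.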
# [9] = biological target: Androgen receptor (Homo sapiens) (UniProt P10275); test: qHTS assay to identify small molecule antagonists of the androgen receptor (AR) signaling pathway using the MDA cell line (AID 743042; further: nearly all actives have a fitted effect of over 55% in size)
# Summary of the method: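 MDA-kb2 cells (human breast carcinoma, stably carrying an MMTV-luciferase reporter responsive to AR and GR) were plated at 3,000 cells/well and preincubated 5 hr at 37C, then given compound plus R1881 agonist for 16 h. ONE-Glo luminescence was read.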
# [10] = biological target: Androgen receptor (Homo sapiens) (UniProt P10275); test: qHTS assay to identify small molecule agonists of the androgen receptor (AR) signaling pathway (AID 743036; active means well fitted activation curve with a large enough effect in the signal ratio in the repeat runs, with a control signal flat, not every such curve was filed as active; the % refers to the signal ratio)
# Summary of the method: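 Fluorescence from a beta-lactamase FRET substrate served as read-out in AR-UAS-bla GripTite HEK293 cells. Cells were treated with DMSO-dissolved compounds for 16 h at 37C, then with LiveBLAzer B/G substrate for 2 h at room temperature.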
# Sequence of Androgen receptor (Homo sapiens) (P10275 whole entry, looked up): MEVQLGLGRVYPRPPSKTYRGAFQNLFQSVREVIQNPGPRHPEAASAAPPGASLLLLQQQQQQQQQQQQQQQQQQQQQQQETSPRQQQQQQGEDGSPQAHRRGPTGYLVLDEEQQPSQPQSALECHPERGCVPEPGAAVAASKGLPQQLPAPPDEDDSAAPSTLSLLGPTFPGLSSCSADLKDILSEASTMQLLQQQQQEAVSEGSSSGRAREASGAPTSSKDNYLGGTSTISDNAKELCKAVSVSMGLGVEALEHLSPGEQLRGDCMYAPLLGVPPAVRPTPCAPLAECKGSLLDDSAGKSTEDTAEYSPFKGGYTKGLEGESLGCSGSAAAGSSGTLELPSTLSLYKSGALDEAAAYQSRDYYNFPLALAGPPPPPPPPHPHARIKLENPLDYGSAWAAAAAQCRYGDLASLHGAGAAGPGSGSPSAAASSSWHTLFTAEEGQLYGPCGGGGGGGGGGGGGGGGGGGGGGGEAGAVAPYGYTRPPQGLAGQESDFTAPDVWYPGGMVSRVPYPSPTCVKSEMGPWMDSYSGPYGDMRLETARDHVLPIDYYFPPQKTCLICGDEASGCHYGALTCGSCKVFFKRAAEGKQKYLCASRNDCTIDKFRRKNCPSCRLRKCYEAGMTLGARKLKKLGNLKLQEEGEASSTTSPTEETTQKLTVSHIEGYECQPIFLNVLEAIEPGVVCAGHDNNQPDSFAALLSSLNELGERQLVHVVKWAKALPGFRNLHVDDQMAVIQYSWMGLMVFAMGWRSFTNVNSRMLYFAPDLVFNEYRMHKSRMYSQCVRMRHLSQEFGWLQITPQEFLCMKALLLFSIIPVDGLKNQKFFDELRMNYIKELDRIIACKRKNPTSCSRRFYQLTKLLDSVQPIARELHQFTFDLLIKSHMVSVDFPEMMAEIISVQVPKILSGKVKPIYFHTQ
Compound,Potency [1],Potency [2],Potency [3],Potency [4],Potency [5],Potency [6],Potency [7],Potency [8],outcome [9],outcome [10]
C(CCOCC1CO1)COCC1CO1 (stereo not given),inactive,12 µM (active),1.07 µM (active),15.1 µM (active),inactive,inactive,,,,
CCC(Cl)[N+](=O)[O-] (stereo not given),inactive,inactive,inactive,inactive,inactive,inactive,,,,
CCCCc1c(C)nc(NCC)[nH]c1=O,inactive,inactive,inactive,inactive,inactive,inactive,,,,
O=C1c2ccccc2C(=O)c2ccccc21,inactive,inactive,inactive,inactive,inactive,,,,,
CCC(=O)c1ccccc1,inactive,inactive,inactive,inactive,inactive,inactive,inactive,inactive,inactive,
NC(=O)c1cc([N+](=O)[O-])cc([N+](=O)[O-])c1,inactive,inactive,inactive,inactive,inactive,inactive,,,,
CCOC(=O)/C=C(C)/C=C/C[C@@H](C)CCCC(C)C,inactive,30.6 µM (active),54.5 µM (active),inactive and 43.3 µM (active),inactive,inactive,,,,
N#Cc1c(Cl)cccc1Cl,inactive,inactive,inactive,inactive,inactive,inactive,,,,
O=[N+]([O-])c1cccc2c([N+](=O)[O-])cccc12,inactive,inactive,inactive,inactive,inactive,inactive,inactive,inactive,inactive,inactive
C[C@H]1CCC[C@H](O)CCCCCc2cc(O)cc(O)c2C(=O)O1,inactive,18.8 µM (active) and 61.6 µM (active),26.6 µM (active) and 27.5 µM (active),16.8 µM (active) and 43.6 µM (active),inactive,,,,,
CNC(=O)Oc1ccccc1C1OCCO1,inactive,inactive,inactive,inactive,inactive,inactive,,inactive,inactive,
C[C@@H]1CN(C2CCC(C#N)(c3ccc(F)cc3)CC2)CC[C@]1(C(=O)O)c1ccccc1 (stereo not given in full),inactive,inactive,inactive,inactive,inactive,inactive,,,,
COC(=O)C(c1ccccc1)C1CCCCN1 (stereo not given),inactive,inactive,inactive,inactive,inactive,inactive,inactive,inactive,inactive,inactive
CNC(=O)Oc1ccc(N(C)C)c(C)c1,inactive,54.5 µM (active),34.4 µM (active),68.6 µM (active),inactive,,,,,
Cc1cnc[nH]1,inactive,inactive,inactive,inactive,inactive,inactive,inactive,inactive,inactive,inactive
CCOP(=S)(OCC)Oc1ncn(-c2ccccc2)n1,inactive,61.1 µM (active),34.4 µM (active),48.6 µM (active),inactive,inactive,,inactive,inactive,inactive
COC(=O)c1ccccc1S(=O)(=O)NC(=O)Nc1nc(C)cc(C)n1,inactive,inactive,inactive,inactive,inactive,inactive,,,,
C#C[C@]1(O)C=C[C@H]2[C@@H]3CCC4=CC(=O)CC[C@@H]4[C@H]3CC[C@@]21CC,inactive,23.7 µM (active),26.6 µM (active),23.7 µM (active),inactive,inactive,0.19 µM (active),0.0133 µM (active),inactive,
O=C(Nc1ccccc1)c1ccccc1I,inactive,48.6 µM (active),27.3 µM (active),61.1 µM (active),inactive,inactive,,inactive,inactive,inactive
c1cc2c(c(N3CCNCC3)c1)OCCO2,inactive,inactive,inactive,inactive,inactive,inactive,inactive,inactive,inactive,inactive
O=C(O)c1ccc2[nH]cc(CCCCN3CC=C(c4ccccc4)CC3)c2c1,inactive,inactive,inactive,inactive,inactive,inactive,inactive,inactive,inactive,inactive
CCN(CC)C(C)C(=O)c1ccccc1 (stereo not given),inactive,inactive,inactive,inactive,inactive,inactive,inactive,inactive,inactive,inactive
COc1ncc(F)c2nc(S(=O)(=O)Nc3c(F)cccc3F)nn12,inactive,inactive,inactive,inactive,inactive,inactive,inactive,inactive,inactive,
CN1CCC(O)(c2ccc(F)cc2)C(C(=O)c2ccc(F)cc2)C1 (stereo not given),inactive,9.44 µM (active),13.3 µM (active),13.3 µM (active),inactive,,,,,
C[N+](C)=CCl,inactive,inactive,inactive,inactive,inactive,inactive,,,,
Cc1nc(N)nc(N)n1,inactive,inactive,inactive,inactive,inactive,inactive,inactive,,inactive,
